Records with an inconclusive call do not appear. Calls of active or inactive are those of the source. Calls come from the whole dose curve; as a rule, active = well fitted inhibition curve with a large enough effect; inconclusive = small, poorly fitted or top-dose-only effect; inactive = flat fitted curve, though single readings scatter.
How the values were obtained:
Experiment in all cases: qHTS profiling for inhibitors of Plasmodium falciparum proliferation (AID 504749); note: nearly all actives have a fitted effect of over 60% in size
Conditions in all cases: P. falciparum in erythrocytes, SYBR Green DNA, 72 h; series mostly up to 28.7 µM
CP297 = system: CP297
In short: (§1)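 Fluorescence of SYBR Green-bound parasite DNA, read at 485/535 nm, served as the growth measure. Infected erythrocytes were cultured with compound 72 h; artemisinin (0.29 uM) and DMSO wells defined the normalization range.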

CP305 = system: CP305
In short: as §1

CP315 = system: CP315
In short: as §1

CP325 = system: CP325
In short: as §1

CP329 = system: CP329
In short: as §1

DIV17 = system: DIV17
In short: as §1

DIV30 = system: DIV30
In short: as §1

Dd2 = system: Dd2
In short: as §1

DFO2036 = system: DFO2036
In short: as §1

FAB9 = system: FAB9
In short: as §1

GB4 = system: GB4
In short: as §1

HB3 = system: HB3
In short: as §1

JCK = system: JCK
In short: as §1

CP291 = system: CP291
In short: as §1

CP335 = system: CP335
In short: as §1

ECU = system: ECU
In short: as §1

ICS = system: ICS
In short: as §1

N140 = system: N140
In short: as §1

P93_24 = system: P93_24
In short: as §1

DIV14 = system: DIV14
In short: as §1

Measured: Potency
Potency is the fitted concentration of half-maximal effect.

CCCCCCCC/C=C\CCCCCCCC(=O)NCc1ccc(O)c(OC)c1
active: Dd2 14.1 µM
inactive: CP297 | CP305 | CP315 | CP325 | CP329 | DIV17 | DIV30

OC(CCN1CCCCC1)(c1ccccc1)C1CCCCC1 (stereo not drawn)
inactive: CP297 | CP305 | CP315 | CP325 | CP329 | DFO2036 | FAB9 | GB4 | HB3 | JCK

c1cnc(N2CCN(Cc3ccc4c(c3)OCO4)CC2)nc1
not listed: CP297 | DIV14
inactive: all other assays above

CN(C)CCCN1c2ccccc2Sc2ccccc21
active: DIV14 1.81 µM | DIV17 2.87 µM | Dd2 3.16 µM
inactive: CP297 | ECU | FAB9 | HB3

C=CCc1ccccc1OCC(O)CNC(C)C (stereo not drawn)
inactive: FAB9
active: DIV14 8.49 µM | DIV17 8.49 µM | Dd2 7.94 µM | GB4 7.57 µM | ICS 11.2 µM | N140 11.2 µM | P93_24 4.47 µM

CC(C)(C)c1ccc(C(=O)CCCN2CCC(OC(c3ccccc3)c3ccccc3)CC2)cc1
inactive: CP315 | JCK
active: CP305 10.7 µM | CP335 6.75 µM | Dd2 10 µM | GB4 10.7 µM | ICS 4.47 µM | N140 10 µM

CCOC(=O)C1=C(C)NC(C)=C(C(=O)OC)C1c1cccc([N+](=O)[O-])c1 (stereo not drawn)
active: HB3 11.2 µM | N140 11.2 µM
inactive: CP315 | FAB9

COCCCC/C(=N\OCCN)c1ccc(C(F)(F)F)cc1
inactive: FAB9 | HB3 | JCK
active: Dd2 7.94 µM | P93_24 8.91 µM

CCN(CC)CCNC(=O)c1cc(S(C)(=O)=O)ccc1OC
inactive: CP335 | DFO2036 | Dd2 | ECU | FAB9 | HB3 | ICS | JCK | N140 | P93_24

CCOC(=O)C1=C(C)NC(C)=C(C(=O)OC)C1c1cccc(Cl)c1Cl (stereo not drawn)
not listed: CP329 | CP291 | CP335 | ICS
inactive: all other assays above

CN(C)CC/C=C1\c2ccccc2COc2ccccc21
inactive: CP297 | CP315 | DFO2036 | ECU | FAB9 | HB3 | JCK
active: Dd2 8.91 µM

CNCCC(Oc1ccccc1OC)c1ccccc1 (stereo not drawn)
inactive: CP297 | CP315 | FAB9 | HB3
active: DIV14 4.78 µM | DIV17 8.49 µM | Dd2 6.31 µM

CCC(=O)c1ccc2c(c1)N(CCCN(C)C)c1ccccc1S2
active: DIV14 6.01 µM | DIV17 4.78 µM | Dd2 7.94 µM | ICS 8.91 µM
inactive: CP297 | CP315 | ECU | HB3

CN(C(=O)CCCOc1ccc2[nH]c(=O)ccc2c1)C1CCCCC1
inactive: CP305 | CP315 | CP325 | CP329 | CP335 | DFO2036 | ECU | FAB9 | GB4 | HB3 | N140

Fc1ccc(C(c2ccc(F)cc2)N2CCN(C/C=C/c3ccccc3)CC2)cc1
active: ECU 11.2 µM | HB3 11.2 µM | ICS 8.91 µM | N140 11.2 µM | P93_24 8.91 µM

CN(C)CC[C@@H](c1ccc(Br)cc1)c1ccccn1
active: DIV14 3.79 µM | DIV17 7.57 µM | Dd2 2.51 µM
inactive: CP305 | CP315 | CP325 | DFO2036 | ECU | FAB9 | HB3

COCCOC(=O)C1=C(C)NC(C)=C(C(=O)OC(C)C)C1c1cccc([N+](=O)[O-])c1 (stereo not drawn)
inactive: CP329 | FAB9
active: CP335 4.78 µM | DIV14 13.5 µM | DIV17 13.5 µM | DIV30 12 µM | ICS 7.08 µM | N140 12.6 µM

CC(C)[N+](C)(CCOC(=O)C1c2ccccc2Oc2ccccc21)C(C)C
inactive: CP315 | DIV30 | JCK

NC(=Nc1ccccc1)Nc1ccccc1
not listed: CP297 | Dd2 | GB4 | DIV14
inactive: all other assays above

CCCN1C[C@H](CSC)C[C@@H]2c3cccc4[nH]cc(c34)C[C@H]21
active: DIV17 7.57 µM | ICS 11.2 µM
inactive: CP297 | CP305 | CP315 | CP325 | CP329 | DFO2036 | FAB9 | HB3

O=C(O)CN(CCN(CC(=O)O)CC(=O)O)CCN(CC(=O)O)CC(=O)O
not listed: CP305 | DIV17 | GB4 | CP291
inactive: all other assays above

O=C(CCCN1CCC(O)(c2cccc(C(F)(F)F)c2)CC1)c1ccc(F)cc1
active: CP335 9.53 µM | DFO2036 10 µM | DIV14 6.75 µM | DIV17 13.5 µM | Dd2 5.62 µM | ECU 2.24 µM | GB4 6.01 µM | HB3 12.6 µM | ICS 5.01 µM | JCK 12.6 µM | N140 7.94 µM | P93_24 10 µM

Source: PubChem BioAssay (NCATS)
